The record followed here is ChEMBL document CHEMBL4513141, “CO-ADD screening of NIH (USA) - Clinical Collection” (2021).

Potency and affinity values are given separately.

For the test, the system named is Cryptococcus neoformans. The note with it: Concentration 20 uM; ASSAY_TEST Inhibition of Fungal Growth; detection method Resazurin; Absorption (OD600-OD570); plate type 384well; NBS; CORNING #3640. Background: Alamar Blue is a resazurin reagent that responds to reducing activity.
What is called Inhibition is the drop in the measured response relative to a control, in per cent. Take `NCCc1ccccn1`: the Inhibition is on record as -5.04%.

With `CC[N+](C)(C)c1cccc(O)c1.[Cl-]` [EDROPHONIUM CHLORIDE], the Inhibition was -6.73%. Regarding `COc1cc([C@@H]2c3cc4c(cc3[C@H](O)[C@H]3COC(=O)[C@H]23)OCO4)cc(OC)c1OC` [PODOFILOX], the Inhibition was -1.83%. The same measure for `CC(COc1ccccc1)N(CCCl)Cc1ccccc1.Cl` (stereo not drawn) [PHENOXYBENZAMINE HYDROCHLORIDE]: -10.83%.

Regarding `COc1cc(-c2ccc(=O)[nH]n2)ccc1OC(F)F` [ZARDAVERINE], the Inhibition was 1.74%. The same measure for `Cl.c1ccc2c(CC3=NCCN3)cccc2c1` [NAPHAZOLINE HYDROCHLORIDE]: -4.12%; for `Cl.O=C1CC2(CCCC2)CC(=O)N1CCCCN1CCN(c2ncccn2)CC1` [BUSPIRONE HYDROCHLORIDE]: -4.43%; for `CC1CCC[C@H](O)CCCCCc2cc(O)cc(O)c2C(=O)O1` (stereo partly drawn): -2.51%. The same measure for `C#C[C@]1(OC(C)=O)CC[C@H]2[C@@H]3CCC4=CC(=O)CC[C@@H]4[C@H]3CC[C@@]21C` [NORETHINDRONE ACETATE]: -4.57%; for `Cl.O[C@@H]1CCCC[C@H]1N1CCC(c2ccccc2)CC1`: -7.38%; for `Cl.O=C1CC[C@@]2(O)[C@H]3Cc4ccc(O)c5c4[C@@]2(CCN3CC2CC2)[C@H]1O5` [NALTREXONE HYDROCHLORIDE]: 0.92%.

Regarding `C[C@]12CC[C@H]3[C@@H](CCC4=CC(=O)CC[C@@]43C)[C@@H]1CC[C@@H]2O` [TESTOSTERONE], the Inhibition is listed as 1.59%. The same measure for `C[N+]1(C)CCCC(OC(=O)C(O)(c2ccccc2)c2ccccc2)C1.[Br-]` (stereo not drawn) [MEPENZOLATE BROMIDE]: -1.1%; for `CN[C@@H]1C[C@@H](c2ccc(Cl)c(Cl)c2)c2ccccc21.Cl` [INDATRALINE HYDROCHLORIDE]: -6.06%.

With `CN(C)CCOc1ccc(/C(=C(/CCCl)c2ccccc2)c2ccccc2)cc1.O=C(O)CC(O)(CC(=O)O)C(=O)O` [TOREMIFENE CITRATE], the Inhibition is reported as -7.47%. The same measure for `CC(C)CC(N(C)C)C1(c2ccc(Cl)cc2)CCC1` (stereo not drawn) [SIBUTRAMINE]: 1.52%; for `C[N+]1(C)CCN(c2ccccc2)CC1.[I-]` [DIMETHYLPHENYLPIPERAZINIUM IODIDE]: -7.47%.

For `CN(C)CCc1c[nH]c2ccc(C[C@H]3COC(=O)N3)cc12` [ZOLMITRIPTAN], the Inhibition worked out at 0.25%. `c1ccc2c(c1)Nc1ccccc1S2` [PHENOTHIAZINE]: the Inhibition worked out at 6.01%.

As to `CC(O)(CS(=O)(=O)c1ccc(F)cc1)C(=O)Nc1ccc(C#N)c(C(F)(F)F)c1` (stereo not drawn) [BICALUTAMIDE], the Inhibition was -5.03%. `O=C(O[C@@H]1Cc2c(O)cc(O)cc2O[C@@H]1c1cc(O)c(O)c(O)c1)c1cc(O)c(O)c(O)c1` [EPIGALOCATECHIN GALLATE]: the Inhibition is reported as -2.04%.

For `Br.Br.CN1CC[C@]2(c3cccc(O)c3)Cc3nc4ccccc4cc3C[C@H]2C1.O`, the Inhibition was determined as 2.37%.

As for `CC(=O)OC1C([N+]2(C)CCCCC2)C[C@H]2C3CC[C@H]4C[C@H](OC(C)=O)C([N+]5(C)CCCCC5)CC4(C)[C@H]3CCC12C.[Br-].[Br-]` (stereo partly drawn), the Inhibition was -9.01%.
